# Hits are enriched below; roughly 2.3% of the tested compounds scored in any of these assays.
# CHO-K1 Ca antag – nonselective inhibitor or artifact in parental CHO-K1 cells. ATP-induced calcium, Fluo-8 fluorescence. actives 0.6% (n = 360,000). inhibition, % at 3 µM;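 active means inhibition above a per-plate cutoff, the plate's mean sample inhibition plus 3 SD, cut at about 24% in these data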;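 further: 0% = DMSO plus EC80 ATP and 100% = DMSO alone without ATP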
# M1 PAM parental – nonselective calcium activators in parental CHO-K1 cells, primary screen, counter-screen for M1 PAM project, cell-based, Fluo-8 calcium fluorescence, full deck, 1536-well. ATP EC20; 0% at ATP EC20, 100% at ATP max. activation, % at 3 µM. actives 0.02% (n = 360,000);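 active means activation above the run cutoff, the mean activation of all test compounds plus 3 SD, cut at about 40% in these data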;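 further: peak over basal fluorescence ratio in a 140 s read after ATP addition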
# M1 antag – human M1 muscarinic receptor antagonists, primary screen, CHO-K1 cells, Fluo-8 calcium fluorescence, 1536-well; actives 1.3% (n = 360,000); CHO-K1 hM1, ACh EC80 antagonist; inhibition, % at 3 µM;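 active means percent inhibition above its own plate's cutoff, namely the mean of that plate's compound wells plus 3 SD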;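 further: peak over basal fluorescence ratio during 140 s after agonist addition; 0% = ACh EC80 plus DMSO and 100% = DMSO alone without agonist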
# Target sequence (P11229 whole entry, looked up): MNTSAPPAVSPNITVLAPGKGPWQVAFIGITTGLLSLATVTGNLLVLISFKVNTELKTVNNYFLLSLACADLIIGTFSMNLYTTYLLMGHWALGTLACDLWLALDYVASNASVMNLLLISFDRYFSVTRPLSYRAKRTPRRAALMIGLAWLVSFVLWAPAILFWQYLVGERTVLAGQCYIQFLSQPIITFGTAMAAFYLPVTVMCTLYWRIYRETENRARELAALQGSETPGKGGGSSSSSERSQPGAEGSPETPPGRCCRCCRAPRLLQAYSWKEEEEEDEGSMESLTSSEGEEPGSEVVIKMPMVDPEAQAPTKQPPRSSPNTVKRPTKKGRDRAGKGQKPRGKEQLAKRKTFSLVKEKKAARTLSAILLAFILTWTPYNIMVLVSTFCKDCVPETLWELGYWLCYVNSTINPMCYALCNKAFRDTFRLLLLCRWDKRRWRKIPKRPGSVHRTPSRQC
# M1 ag parental – counter-screen for M1 agonists: effect in parental CHO-K1 cells; Fluo-8 calcium fluorescence; scaled to maximal ATP response, vehicle zero; activation, % at 3 µM; actives 0.48% (n = 360,000); AID 602248, 2012; in the data active means activation above about 15%;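 further: untransfected CHO-K1 host cells lacking M1 receptor as counterscreen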
# M1 PAM – human M1 muscarinic receptor positive allosteric modulators, primary screen, CHO-K1 cells, Fluo-8 calcium fluorescence, 1536-well; CHO-K1 hM1, ACh EC20; 0% = ACh EC20, 100% = maximal ACh; activation, % at 3 µM; actives 0.088% (n = 360,000); in the data active means activation above about 19%, passing the limit was not always enough
# M1 ag – human M1 muscarinic receptor agonists, primary screen, Fluo-8 calcium fluorescence, CHO-K1 cells, HTS; actives 0.33% (n = 360,000); AID 588814, 2011; CHO-K1 hM1, agonist mode; 0% DMSO, 100% acetylcholine EC100; activation, % at 3 µM;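 active means activation above the run's mean compound activation plus 3 SD, cut at about 16% in these data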;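 further: peak over basal fluorescence ratio within a 140 s kinetic read after compound addition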
# * hit, by the source's call; . = not tested or not shown.
SMILES,CHO-K1 Ca antag,M1 PAM parental,M1 antag,M1 ag parental,M1 PAM,M1 ag
CN(C)CC(=O)N1c2ccccc2Sc2ccc(Cl)cc21,-4,15,99*,5,-28,-10
O=S1(=O)CC(N2CCN(c3ccccn3)CC2)CN1C1CCCCC1 (centres undefined),15,-8,-7,1,12,5
Cc1cc(C(F)(F)F)n2nc(-c3cnn(C)c3C(F)(F)F)c(Br)c2n1,-9,6,-1,1,3,-7
COc1cc(C2NC(=S)NC(c3ccccc3)=C2C(C)=O)cc(Cl)c1OCC(=O)O (centres undefined),-10,29,-3,2,5,-4
COc1ccc(CN2CCN(C(=O)CCC(=O)Nc3nnc(CC(C)C)s3)CC2)cc1F,3,-16,25,7,-17,-2
O=C(NCCn1cc(SCC(=O)N2CCOCC2)c2ccccc21)c1c(F)cccc1F,-2,4,-1,3,-4,-2
CC(C)(C)NC(=O)C1c2ccccc2OCC(=O)N1Cc1ccc2c(c1)OCO2 (centres undefined),-18,13,.,1,.,.
NC(=O)c1ccsc1NC(=O)COC(=O)CCOc1ccccc1,2,-13,15,17*,-12,5
COc1ccccc1C(CNC(=O)c1cccc(S(=O)(=O)Nc2ccc(C)cc2)c1)N(C)C (centres undefined),-8,-4,99*,1,-24,-5
COc1cc(NC(=O)COC(=O)C=C(C)C)c(C)cc1[N+](=O)[O-],-8,1,7,3,-3,-5
OCCCCNCc1ccc(OCc2ccc(Cl)cc2Cl)cc1,-27,14,35*,11,-27,-7
COC(=O)CCCCC(=O)OC,-13,11,-16,0,18,5
C[C@@H]1CN([C@@H](C)CO)C(=O)CCCn2nncc2CO[C@H]1CN(C)Cc1ccc(Oc2ccccc2)cc1,-3,3,40*,0,-29,-12
c1ccc(C(c2ccccc2)c2noc(CN3CCN(C4CCCC4)CC3)n2)cc1,-4,21,60*,15*,-30,-13
CC(C)OC(=O)NCCOC(=O)Nc1cccc(Cl)c1,29*,2,26,10,-9,4
S=C(NCc1ccccc1)NCc1cccc(Cl)c1,60*,10,-7,3,-3,-2
Nc1c(C(=O)c2ccccc2)sc2nsc(SCCN3CCCC3)c12,10,8,55*,16*,-26,11
CCN(CC)S(=O)(=O)c1cc(NC(=O)C2CC(=O)N(Cc3ccccc3)C2)ccc1Cl (centres undefined),-2,12,-2,7,0,-3
N/C(Cc1ccccc1Sc1ccccc1)=N\O,-3,6,2,1,-2,-1
CCOC(=O)Cn1nc(C)c(NC(=O)CCc2ccc(OC)cc2)c1C,-7,16,-13,17*,17,-8
c1ccc(CNCc2ccco2)cc1,-4,13,-14,1,13,-2
O=C1C(Cl)=C(N2CCCCCC2)C(=O)N1c1ccccc1,3,-4,36*,0,-17,-4
CC(C)OC(=O)c1c2c(n3ccccc13)C(=O)c1ccccc1C2=O,4,14,20,18*,-3,12

# From PubChem
